How the values were obtained:
Experiment in all cases: DAPPL (digital affinity profiling via proximity ligation, sequencing); 10 mM Tris-HCl pH 7.5, 50 mM NaCl, 1 mM DTT, 4% glycerol, room temperature, 30 min; GST-TFs on glutathione beads, 16-mer random dsDNA library, 0.1% formaldehyde crosslink after washing; high values mean tight binding
FLI1 = target: T1, FLI1 (Homo sapiens, UniProt Q01543 1-452); settings: protein: recombinant; tags: N-terminal GST; dsDNA, one strand shown
T1 sequence: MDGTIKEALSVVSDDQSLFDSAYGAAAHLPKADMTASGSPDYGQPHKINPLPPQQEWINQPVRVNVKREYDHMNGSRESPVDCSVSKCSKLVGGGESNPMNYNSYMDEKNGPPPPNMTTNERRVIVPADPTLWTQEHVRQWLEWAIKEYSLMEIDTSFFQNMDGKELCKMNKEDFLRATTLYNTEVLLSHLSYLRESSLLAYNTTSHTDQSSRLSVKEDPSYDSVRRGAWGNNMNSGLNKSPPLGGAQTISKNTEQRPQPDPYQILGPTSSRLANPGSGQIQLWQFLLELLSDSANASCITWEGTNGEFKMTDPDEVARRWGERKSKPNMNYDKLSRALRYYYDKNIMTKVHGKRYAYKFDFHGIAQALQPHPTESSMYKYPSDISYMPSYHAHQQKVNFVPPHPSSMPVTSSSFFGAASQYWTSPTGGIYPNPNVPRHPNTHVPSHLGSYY
How it was run: (§1)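 A tag-only sample was pooled with DNA-barcoded human transcription factors that had been expressed in yeast as GST fusions and captured on glutathione beads. The pools were incubated for 30 min at room temperature with 200 nmole of a random double-stranded 16-mer DNA library in Tris/NaCl/DTT/glycerol buffer, then washed, crosslinked with 0.1% formaldehyde, proximity-ligated (BsaI/T4 ligase, 1 h, 37 °C), PCR-amplified and sequenced on an Illumina NextSeq500. Binding signal is each hexamer's read frequency for a factor divided by its frequency for the tag-only sample.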

ELK1 = target: T2, ELK1 (Homo sapiens, UniProt P19419 1-428); settings: protein: recombinant; tags: N-terminal GST; dsDNA, one strand shown
T2 sequence: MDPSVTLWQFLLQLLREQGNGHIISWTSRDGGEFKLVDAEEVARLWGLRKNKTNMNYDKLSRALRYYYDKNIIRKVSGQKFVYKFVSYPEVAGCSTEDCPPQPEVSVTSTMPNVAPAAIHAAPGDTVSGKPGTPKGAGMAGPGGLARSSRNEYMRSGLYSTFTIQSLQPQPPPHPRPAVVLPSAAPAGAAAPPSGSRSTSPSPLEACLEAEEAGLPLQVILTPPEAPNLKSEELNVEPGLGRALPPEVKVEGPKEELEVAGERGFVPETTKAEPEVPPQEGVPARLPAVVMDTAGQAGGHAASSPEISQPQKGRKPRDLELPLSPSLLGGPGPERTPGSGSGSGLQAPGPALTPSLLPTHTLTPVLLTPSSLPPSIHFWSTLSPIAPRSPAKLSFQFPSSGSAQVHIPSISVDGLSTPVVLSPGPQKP
How it was run: as §1

GABPA = target: T3, GABPA (Homo sapiens, UniProt Q06546 1-454); settings: protein: recombinant; tags: N-terminal GST; dsDNA, one strand shown
T3 sequence: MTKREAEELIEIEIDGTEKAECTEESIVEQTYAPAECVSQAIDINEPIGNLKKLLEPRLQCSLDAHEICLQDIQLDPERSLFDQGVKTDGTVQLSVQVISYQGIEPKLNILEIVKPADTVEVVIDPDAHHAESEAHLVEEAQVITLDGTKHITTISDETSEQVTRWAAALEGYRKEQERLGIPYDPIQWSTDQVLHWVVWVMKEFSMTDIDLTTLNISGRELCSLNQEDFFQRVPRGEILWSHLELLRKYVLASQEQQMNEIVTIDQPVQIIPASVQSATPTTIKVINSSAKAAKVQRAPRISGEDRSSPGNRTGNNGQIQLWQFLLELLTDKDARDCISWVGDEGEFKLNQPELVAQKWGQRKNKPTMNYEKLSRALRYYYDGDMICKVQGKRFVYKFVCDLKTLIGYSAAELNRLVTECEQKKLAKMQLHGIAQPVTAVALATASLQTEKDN
How it was run: as §1

ERG = target: T4, ERG (Homo sapiens, UniProt P11308 1-479); settings: protein: recombinant; tags: N-terminal GST; dsDNA, one strand shown
T4 sequence: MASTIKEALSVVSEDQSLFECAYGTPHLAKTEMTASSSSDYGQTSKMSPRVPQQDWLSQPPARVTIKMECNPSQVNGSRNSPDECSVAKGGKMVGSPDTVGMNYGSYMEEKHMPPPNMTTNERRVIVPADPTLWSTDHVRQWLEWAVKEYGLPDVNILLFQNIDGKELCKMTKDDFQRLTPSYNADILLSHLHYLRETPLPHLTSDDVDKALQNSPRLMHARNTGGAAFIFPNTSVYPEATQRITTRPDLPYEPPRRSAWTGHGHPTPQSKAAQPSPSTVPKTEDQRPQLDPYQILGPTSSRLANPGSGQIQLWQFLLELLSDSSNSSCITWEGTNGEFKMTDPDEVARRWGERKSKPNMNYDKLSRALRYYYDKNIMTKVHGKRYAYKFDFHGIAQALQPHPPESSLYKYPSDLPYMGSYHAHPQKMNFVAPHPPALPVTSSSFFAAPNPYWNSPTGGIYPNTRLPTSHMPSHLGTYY
How it was run: as §1

ELF1 = ELF1 (Homo sapiens, UniProt P32519 1-619); settings: protein: recombinant; tags: N-terminal GST; dsDNA, one strand shown
How it was run: as §1

EHF = target: T5, EHF (Homo sapiens, UniProt Q9NZC4 1-300); settings: protein: recombinant; tags: N-terminal GST; dsDNA, one strand shown
T5 sequence: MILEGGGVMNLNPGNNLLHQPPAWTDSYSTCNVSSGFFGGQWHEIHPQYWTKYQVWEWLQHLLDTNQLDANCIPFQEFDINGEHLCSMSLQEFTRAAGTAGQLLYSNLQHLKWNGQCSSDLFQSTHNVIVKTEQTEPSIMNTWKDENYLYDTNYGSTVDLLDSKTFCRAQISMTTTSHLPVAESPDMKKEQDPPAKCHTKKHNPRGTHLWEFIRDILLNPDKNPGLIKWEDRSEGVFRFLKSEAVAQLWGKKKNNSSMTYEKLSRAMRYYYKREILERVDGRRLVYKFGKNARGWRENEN
How it was run: as §1

SPI1 = SPI1 (Homo sapiens, UniProt P17947 1-270); settings: protein: recombinant; tags: N-terminal GST; dsDNA, one strand shown
How it was run: as §1

SPIB = SPIB (Homo sapiens, UniProt Q01892 1-262); settings: protein: recombinant; tags: N-terminal GST; dsDNA, one strand shown
How it was run: as §1

FEV = target: T6, FEV (Homo sapiens, UniProt Q99581 1-238); settings: protein: recombinant; tags: N-terminal GST; dsDNA, one strand shown
T6 sequence: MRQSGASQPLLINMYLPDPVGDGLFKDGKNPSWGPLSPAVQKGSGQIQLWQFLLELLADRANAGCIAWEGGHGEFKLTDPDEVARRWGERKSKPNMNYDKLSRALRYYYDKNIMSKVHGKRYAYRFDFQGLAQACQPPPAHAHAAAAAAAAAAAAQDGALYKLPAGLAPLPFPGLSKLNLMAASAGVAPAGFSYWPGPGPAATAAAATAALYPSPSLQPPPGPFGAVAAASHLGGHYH
How it was run: as §1

ETV5 = ETV5 (Homo sapiens, UniProt P41161 1-510); settings: protein: recombinant; tags: N-terminal GST; dsDNA, one strand shown
How it was run: as §1

HSF1 = HSF1 (Homo sapiens, UniProt Q00613 1-529); settings: protein: recombinant; tags: N-terminal GST; chain copies: 3; dsDNA, one strand shown
How it was run: as §1

SPIC = target: T7, SPIC (Homo sapiens, UniProt Q8N5J4 1-248); settings: protein: recombinant; tags: N-terminal GST; dsDNA, one strand shown
T7 sequence: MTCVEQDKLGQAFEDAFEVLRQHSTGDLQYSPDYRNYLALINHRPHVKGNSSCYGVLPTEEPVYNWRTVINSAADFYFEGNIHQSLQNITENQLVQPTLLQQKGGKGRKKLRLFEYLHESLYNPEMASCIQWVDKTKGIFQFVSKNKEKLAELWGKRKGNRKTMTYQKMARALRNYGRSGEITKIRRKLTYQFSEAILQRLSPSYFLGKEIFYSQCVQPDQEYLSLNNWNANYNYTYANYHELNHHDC
How it was run: as §1

ELF4 = ELF4 (Homo sapiens, UniProt Q99607 1-663); settings: protein: recombinant; tags: N-terminal GST; dsDNA, one strand shown
How it was run: as §1

ELK4 = target: T8, ELK4 (Homo sapiens, UniProt P28324-2 1-405); settings: protein: recombinant; tags: N-terminal GST; dsDNA, one strand shown
T8 sequence: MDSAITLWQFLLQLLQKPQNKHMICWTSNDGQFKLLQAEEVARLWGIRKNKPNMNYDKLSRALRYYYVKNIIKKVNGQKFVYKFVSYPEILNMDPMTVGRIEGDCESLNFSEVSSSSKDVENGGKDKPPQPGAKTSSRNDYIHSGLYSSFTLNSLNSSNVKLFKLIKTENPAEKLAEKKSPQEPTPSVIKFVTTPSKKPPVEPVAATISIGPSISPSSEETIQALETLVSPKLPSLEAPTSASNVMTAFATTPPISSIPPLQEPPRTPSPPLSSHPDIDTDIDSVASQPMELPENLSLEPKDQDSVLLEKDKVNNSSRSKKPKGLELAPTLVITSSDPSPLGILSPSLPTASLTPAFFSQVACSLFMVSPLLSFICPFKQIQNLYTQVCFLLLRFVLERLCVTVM
How it was run: as §1

ETV2 = target: T9, ETV2 (Homo sapiens, UniProt O00321 1-342); settings: protein: recombinant; tags: N-terminal GST; dsDNA, one strand shown
T9 sequence: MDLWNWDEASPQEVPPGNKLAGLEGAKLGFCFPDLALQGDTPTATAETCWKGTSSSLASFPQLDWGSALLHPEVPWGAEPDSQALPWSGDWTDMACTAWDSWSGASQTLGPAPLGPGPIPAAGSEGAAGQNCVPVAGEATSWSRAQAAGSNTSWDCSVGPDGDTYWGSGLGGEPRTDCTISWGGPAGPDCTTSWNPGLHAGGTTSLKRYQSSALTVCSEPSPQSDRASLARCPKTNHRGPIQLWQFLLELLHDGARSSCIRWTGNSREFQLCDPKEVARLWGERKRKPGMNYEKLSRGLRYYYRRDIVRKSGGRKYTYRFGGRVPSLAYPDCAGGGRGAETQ
How it was run: as §1

ELF3 = target: T10, ELF3 (Homo sapiens, UniProt P78545 1-371); settings: protein: recombinant; tags: N-terminal GST; dsDNA, one strand shown
T10 sequence: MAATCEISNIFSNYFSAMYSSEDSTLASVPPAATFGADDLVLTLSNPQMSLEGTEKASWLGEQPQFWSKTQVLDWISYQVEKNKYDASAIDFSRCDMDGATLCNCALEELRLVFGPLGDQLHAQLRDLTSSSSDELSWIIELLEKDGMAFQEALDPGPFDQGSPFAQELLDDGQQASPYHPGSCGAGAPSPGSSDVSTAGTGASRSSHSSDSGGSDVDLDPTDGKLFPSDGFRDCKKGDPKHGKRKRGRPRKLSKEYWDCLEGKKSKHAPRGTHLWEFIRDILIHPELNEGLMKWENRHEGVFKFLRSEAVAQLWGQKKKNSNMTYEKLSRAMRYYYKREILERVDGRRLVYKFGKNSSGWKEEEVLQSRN
How it was run: as §1

CRX = CRX (Homo sapiens, UniProt O43186 1-299); settings: protein: recombinant; tags: N-terminal GST; dsDNA, one strand shown
How it was run: as §1

ETV1 = ETV1 (Homo sapiens, UniProt P50549 1-477); settings: protein: recombinant; tags: N-terminal GST; dsDNA, one strand shown
How it was run: as §1

ETV5, sequence (P41161 whole entry): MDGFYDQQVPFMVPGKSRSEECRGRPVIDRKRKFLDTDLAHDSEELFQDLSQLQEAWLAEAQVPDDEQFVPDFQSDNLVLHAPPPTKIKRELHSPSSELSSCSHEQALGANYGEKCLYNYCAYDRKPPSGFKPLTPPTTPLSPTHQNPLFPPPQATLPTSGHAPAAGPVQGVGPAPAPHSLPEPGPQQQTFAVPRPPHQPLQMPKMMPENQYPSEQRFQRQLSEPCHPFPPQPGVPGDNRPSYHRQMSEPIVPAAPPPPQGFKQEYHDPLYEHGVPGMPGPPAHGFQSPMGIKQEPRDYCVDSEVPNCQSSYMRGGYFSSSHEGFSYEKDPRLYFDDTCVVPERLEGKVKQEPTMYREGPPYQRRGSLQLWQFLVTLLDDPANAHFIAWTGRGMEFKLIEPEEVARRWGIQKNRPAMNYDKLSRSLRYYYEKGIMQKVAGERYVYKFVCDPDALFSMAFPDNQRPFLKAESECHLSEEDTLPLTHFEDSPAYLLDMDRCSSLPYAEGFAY
HSF1, sequence (Q00613 whole entry): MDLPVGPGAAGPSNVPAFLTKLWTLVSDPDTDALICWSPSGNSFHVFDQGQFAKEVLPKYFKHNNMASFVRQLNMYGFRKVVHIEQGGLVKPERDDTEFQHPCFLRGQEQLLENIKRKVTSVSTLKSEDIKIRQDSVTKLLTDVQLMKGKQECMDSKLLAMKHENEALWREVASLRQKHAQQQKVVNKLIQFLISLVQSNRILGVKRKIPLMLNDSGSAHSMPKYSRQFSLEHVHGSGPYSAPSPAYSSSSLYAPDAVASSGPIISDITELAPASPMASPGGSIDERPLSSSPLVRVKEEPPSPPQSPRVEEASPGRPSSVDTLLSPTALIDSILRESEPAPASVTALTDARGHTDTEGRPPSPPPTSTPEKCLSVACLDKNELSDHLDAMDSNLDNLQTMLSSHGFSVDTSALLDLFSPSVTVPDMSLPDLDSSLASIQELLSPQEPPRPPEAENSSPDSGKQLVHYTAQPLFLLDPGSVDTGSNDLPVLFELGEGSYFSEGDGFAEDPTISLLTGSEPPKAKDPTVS
ELF1, sequence (P32519 whole entry): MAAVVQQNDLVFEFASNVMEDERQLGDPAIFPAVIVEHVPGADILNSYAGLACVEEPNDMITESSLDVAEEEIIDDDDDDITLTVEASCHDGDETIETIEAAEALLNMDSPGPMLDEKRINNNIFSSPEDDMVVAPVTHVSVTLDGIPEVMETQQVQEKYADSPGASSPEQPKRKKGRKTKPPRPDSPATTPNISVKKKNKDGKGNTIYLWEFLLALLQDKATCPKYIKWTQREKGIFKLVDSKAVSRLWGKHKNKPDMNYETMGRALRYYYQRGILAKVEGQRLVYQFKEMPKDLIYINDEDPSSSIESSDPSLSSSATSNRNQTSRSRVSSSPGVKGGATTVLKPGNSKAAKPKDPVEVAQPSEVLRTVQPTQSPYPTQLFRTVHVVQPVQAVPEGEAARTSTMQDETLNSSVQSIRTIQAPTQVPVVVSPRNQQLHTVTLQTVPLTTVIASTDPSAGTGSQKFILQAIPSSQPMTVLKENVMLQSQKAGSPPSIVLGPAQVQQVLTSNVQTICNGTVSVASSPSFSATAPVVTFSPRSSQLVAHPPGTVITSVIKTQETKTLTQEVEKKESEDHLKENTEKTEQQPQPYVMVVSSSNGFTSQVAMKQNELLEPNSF
ELF4, sequence (Q99607 whole entry): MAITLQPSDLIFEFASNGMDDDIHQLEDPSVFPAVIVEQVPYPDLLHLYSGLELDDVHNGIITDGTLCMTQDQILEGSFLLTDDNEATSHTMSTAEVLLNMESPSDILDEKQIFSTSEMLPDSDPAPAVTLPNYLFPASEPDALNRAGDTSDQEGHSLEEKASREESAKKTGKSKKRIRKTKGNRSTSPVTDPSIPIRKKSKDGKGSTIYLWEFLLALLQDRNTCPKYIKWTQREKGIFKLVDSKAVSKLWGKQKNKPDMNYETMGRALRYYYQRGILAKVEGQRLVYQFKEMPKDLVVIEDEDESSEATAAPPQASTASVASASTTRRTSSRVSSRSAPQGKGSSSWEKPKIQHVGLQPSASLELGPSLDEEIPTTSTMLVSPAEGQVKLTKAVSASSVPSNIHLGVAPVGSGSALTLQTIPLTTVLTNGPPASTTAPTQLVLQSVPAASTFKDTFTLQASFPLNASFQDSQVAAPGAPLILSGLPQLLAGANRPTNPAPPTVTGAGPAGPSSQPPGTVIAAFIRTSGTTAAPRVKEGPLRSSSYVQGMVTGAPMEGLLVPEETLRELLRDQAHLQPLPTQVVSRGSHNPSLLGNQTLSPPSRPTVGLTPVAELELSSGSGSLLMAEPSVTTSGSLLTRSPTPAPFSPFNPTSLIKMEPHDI
CRX, sequence (O43186 whole entry): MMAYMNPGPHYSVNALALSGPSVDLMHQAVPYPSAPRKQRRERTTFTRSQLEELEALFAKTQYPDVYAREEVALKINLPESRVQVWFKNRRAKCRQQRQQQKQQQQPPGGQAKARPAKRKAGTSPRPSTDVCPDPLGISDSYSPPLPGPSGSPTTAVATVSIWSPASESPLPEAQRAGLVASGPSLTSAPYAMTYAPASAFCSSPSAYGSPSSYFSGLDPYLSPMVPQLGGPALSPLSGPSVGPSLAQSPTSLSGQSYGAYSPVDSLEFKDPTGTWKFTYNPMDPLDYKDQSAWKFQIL
SPIB, sequence (Q01892 whole entry): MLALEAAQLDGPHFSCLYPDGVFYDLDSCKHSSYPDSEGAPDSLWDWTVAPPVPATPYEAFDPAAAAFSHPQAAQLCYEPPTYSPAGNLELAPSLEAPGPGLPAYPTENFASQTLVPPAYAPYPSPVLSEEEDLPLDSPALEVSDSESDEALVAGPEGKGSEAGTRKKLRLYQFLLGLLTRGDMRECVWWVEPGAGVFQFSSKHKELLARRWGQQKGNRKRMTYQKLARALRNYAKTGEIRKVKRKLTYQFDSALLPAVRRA
ETV1, sequence (P50549 whole entry): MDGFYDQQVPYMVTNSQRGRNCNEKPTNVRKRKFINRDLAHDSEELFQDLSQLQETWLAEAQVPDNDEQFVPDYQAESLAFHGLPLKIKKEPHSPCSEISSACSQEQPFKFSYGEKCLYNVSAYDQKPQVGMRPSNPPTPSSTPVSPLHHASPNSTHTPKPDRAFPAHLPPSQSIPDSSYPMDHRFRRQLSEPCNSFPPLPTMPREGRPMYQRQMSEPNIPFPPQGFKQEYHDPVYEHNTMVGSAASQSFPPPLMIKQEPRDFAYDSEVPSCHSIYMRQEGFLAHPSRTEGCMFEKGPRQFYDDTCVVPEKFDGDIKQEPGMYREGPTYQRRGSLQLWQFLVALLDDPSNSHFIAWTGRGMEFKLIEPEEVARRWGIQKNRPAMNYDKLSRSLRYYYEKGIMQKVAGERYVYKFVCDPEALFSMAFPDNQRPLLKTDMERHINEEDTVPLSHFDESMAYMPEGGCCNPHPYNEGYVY

Question: Which binding signal (FLI1) does the source give for TAGATT here?
Answer: 1.17 fold enrichment (6-mer frequency, TF over GST control)

Question: And the binding signal (ELK1)?
Answer: 1.2 fold enrichment (6-mer frequency, TF over GST control)

Question: And the binding signal (GABPA)?
Answer: 1.18 fold enrichment (6-mer frequency, TF over GST control)

Question: What about the binding signal (ERG) of the same sequence?
Answer: 1.2 fold enrichment (6-mer frequency, TF over GST control)

Question: What about the binding signal (ELF1) of the same sequence?
Answer: 1.17 fold enrichment (6-mer frequency, TF over GST control)

Question: And the binding signal (EHF)?
Answer: 1.24 fold enrichment (6-mer frequency, TF over GST control)

Question: And the binding signal (SPI1)?
Answer: 1.16 fold enrichment (6-mer frequency, TF over GST control)

Question: And the binding signal (SPIB)?
Answer: 1.24 fold enrichment (6-mer frequency, TF over GST control)

Question: What about the binding signal (FEV) of the same sequence?
Answer: 1.14 fold enrichment (6-mer frequency, TF over GST control)

Question: And the binding signal (ETV5)?
Answer: 1.12 fold enrichment (6-mer frequency, TF over GST control)

Question: What about the binding signal (HSF1) of the same sequence?
Answer: 2.19 fold enrichment (6-mer frequency, TF over GST control)

Question: And the binding signal (SPIC)?
Answer: 1.28 fold enrichment (6-mer frequency, TF over GST control)

Question: What about the binding signal (ELF4) of the same sequence?
Answer: 1.19 fold enrichment (6-mer frequency, TF over GST control)

Question: And the binding signal (ELK4)?
Answer: 1.29 fold enrichment (6-mer frequency, TF over GST control)

Question: And the binding signal (ETV2)?
Answer: 1.13 fold enrichment (6-mer frequency, TF over GST control)

Question: What about the binding signal (ELF3) of the same sequence?
Answer: 1.07 fold enrichment (6-mer frequency, TF over GST control)

Question: And the binding signal (CRX)?
Answer: 2.29 fold enrichment (6-mer frequency, TF over GST control)

Question: And the binding signal (ETV1)?
Answer: 1.22 fold enrichment (6-mer frequency, TF over GST control)

Source: PMC7862700, “An all-to-all approach to the identification of sequence-specific readers for epigenetic DNA modifications on cytosine”
